Inconclusive results are not listed. A structure can be active in one record and inactive in another. The source made the active and inactive calls. Unless noted, calls follow the shape of the dose curve; as a rule, active = well fitted curve in the direction sought with a large enough effect in the repeat runs; inconclusive = weak or mixed curves; inactive = no such curve, though single readings can be large; an effect the other way counts as inactive or inconclusive.
Assays:
[1] = qHTS assay to identify small molecule antagonists of the glucocorticoid receptor (GR) signaling pathway - cell viability counter screen (AID 720693); also: nearly all actives have a fitted effect of over 55% in size; also: potency is read from the fitted curve at half-maximal effect
[2] = qHTS assay for identifying genotoxic compounds that show differential cytotoxicity against isogenic chicken DT40 cell lines with known DNA damage response pathways - wild type cell line (AID 743012); also: nearly all actives have a fitted effect of over 60% in size; also: potency is read from the fitted curve at half-maximal effect
Outline: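 Quantitative HTS on parental DT40 cells: 40 h compound treatment at 37 C/5% CO2, with viability then determined by CellTiter-Glo luminescence. Values serve as the DNA repair-proficient reference for differential cytotoxicity.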

[3] = qHTS assay for identifying genotoxic compounds that show differential cytotoxicity against isogenic chicken DT40 cell lines with known DNA damage response pathways - Rev3 mutant cell line (AID 743014); also: nearly all actives have a fitted effect of over 55% in size; also: potency is read from the fitted curve at half-maximal effect
[4] = qHTS assay for identifying genotoxic compounds that show differential cytotoxicity against isogenic chicken DT40 cell lines with known DNA damage response pathways - Rad54/Ku70 mutant cell line (AID 743015); also: nearly all actives have a fitted effect of over 60% in size; also: potency is read from the fitted curve at half-maximal effect
[5] = qHTS assay to identify small molecule antagonists of the androgen receptor (AR) signaling pathway - cell viability counter screen (AID 743033; also: nearly all actives have a fitted effect of over 45% in size; also: potency is read from the fitted curve at half-maximal effect)
[6] = qHTS assay to identify small molecule antagonists of the androgen receptor (AR) signaling pathway using the MDA cell line - cell viability counter screen (AID 743041; also: nearly all actives have a fitted effect of over 45% in size)
Outline: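 R1881-driven MDA-kb2 AR-luc cells, 3,000/well, were dosed with library compounds for 16 h; cell health came from CellTiter-Fluor fluorescence in the reporter wells.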

[7] = qHTS assay to identify small molecule antagonists of the thyroid receptor (TR) signaling pathway - cell viability counter screen (AID 743064); also: nearly all actives have a fitted effect of over 50% in size
Outline: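 GH3.TRE-Luc cells, 4 h pre-plating; cpd + T3 1 nM final; 37 °C 23.5 h; CellTiter-Fluor 30 min; fluorescence read.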

[8] = qHTS assay to identify small molecule antagonists of the thyroid receptor (TR) signaling pathway (AID 743065); also: nearly all actives have a fitted effect of over 55% in size; also: potency is read from the fitted curve at half-maximal effect; as to activity, negative = inhibition: series mostly up to about 70 µM
Outline: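 Antagonism measured as loss of luciferase signal in GH3 cells stably carrying a TRE-luciferase reporter, co-treated with compound and T3 (1 nM final) for 23.5 h at 37 C. Viability was read in the same well by CellTiter-Fluor.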

[9] = system: thyroid hormone receptor (rat, GH3 cells); test: qHTS assay to identify small molecule agonists of the thyroid receptor (TR) signaling pathway (AID 743066; calls by dose curve)
[10] = molecular target: Estrogen receptor (Homo sapiens) (UniProt P03372); test: qHTS assay to identify small molecule antagonists of the estrogen receptor alpha (ER-alpha) signaling pathway (AID 743069; active = well fitted curve in the direction sought with a large enough effect in the signal ratio in the repeat runs, not every such curve was filed as active; the % refers to the signal ratio)
Sequence of Estrogen receptor (Homo sapiens) (P03372 whole entry, looked up): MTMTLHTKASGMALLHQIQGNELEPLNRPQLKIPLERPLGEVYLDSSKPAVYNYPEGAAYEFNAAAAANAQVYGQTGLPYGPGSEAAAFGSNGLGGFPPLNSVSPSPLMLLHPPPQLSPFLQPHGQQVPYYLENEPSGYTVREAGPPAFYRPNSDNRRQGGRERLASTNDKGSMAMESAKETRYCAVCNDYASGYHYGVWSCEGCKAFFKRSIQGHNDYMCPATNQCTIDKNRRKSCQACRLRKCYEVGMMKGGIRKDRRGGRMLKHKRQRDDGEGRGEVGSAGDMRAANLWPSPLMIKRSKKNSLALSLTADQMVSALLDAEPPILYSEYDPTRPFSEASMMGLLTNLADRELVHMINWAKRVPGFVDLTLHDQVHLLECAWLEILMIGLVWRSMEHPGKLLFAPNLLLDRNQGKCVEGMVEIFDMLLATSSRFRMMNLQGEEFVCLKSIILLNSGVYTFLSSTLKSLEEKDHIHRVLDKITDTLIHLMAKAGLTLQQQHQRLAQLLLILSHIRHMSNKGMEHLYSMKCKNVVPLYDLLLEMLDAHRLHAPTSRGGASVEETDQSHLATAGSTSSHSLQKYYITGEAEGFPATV
Outline: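 Compound effects are measured against 17beta-estradiol stimulation in HEK293 cells with a UAS-controlled beta-lactamase reporter for ER-alpha. Exposure lasts 18 hr at 37C; LiveBLAzer B/G FRET substrate follows for 2 hr at room temperature.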

[11] = qHTS assay to identify small molecule antagonists of the estrogen receptor alpha (ER-alpha) signaling pathway - cell viability counter screen (AID 743074; calls by dose curve;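 also: HEK293 cells carrying ER-alpha-UAS-bla reporter stimulated with 17beta-estradiol; nearly all actives have a fitted effect of over 45% in size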; also: potency is read from the fitted curve at half-maximal effect)
[12] = molecular target: Estrogen receptor (Homo sapiens) (UniProt P03372); test: qHTS assay to identify small molecule agonists of the estrogen receptor alpha (ER-alpha) signaling pathway (AID 743075; calls by dose curve)
[13] = molecular target: Estrogen receptor (Homo sapiens) (UniProt P03372); test: qHTS assay to identify small molecule agonists of the estrogen receptor alpha (ER-alpha) signaling pathway using the BG1 cell line (AID 743079); also: nearly all actives have a fitted effect of over 20% in size; also: potency is read from the fitted curve at half-maximal effect
[14] = qHTS assay to identify small molecule antagonists of the estrogen receptor alpha (ER-alpha) signaling pathway using the BG1 cell line (AID 743080; calls by dose curve;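 also: BG1 cells stimulated with 17beta-estradiol alongside compound; series mostly up to about 70 µM; nearly all actives have a fitted effect of over 25% in size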)
Outline: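 BG1-Luc-4E2 cells (endogenous full-length ER-alpha, 4xERE luciferase) hormone-starved 5 days in charcoal-stripped FBS, plated 4,000/well for 24 h, then compound plus 17beta-estradiol for 21.5 h at 37 C; ONE-Glo luminescence read.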

[15] = qHTS assay to identify small molecule antagonists of the estrogen receptor alpha (ER-alpha) signaling pathway using the BG1 cell line - cell viability counter screen (AID 743081);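 also: compound given together with 17beta-estradiol as the ER stimulus; nearly all actives have a fitted effect of over 45% in size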; also: potency is read from the fitted curve at half-maximal effect
Aromatase (Homo sapiens) = Aromatase (Homo sapiens) (UniProt P11511); test: qHTS assay to identify aromatase inhibitors (AID 743083); also: nearly all actives have a fitted effect of over 55% in size; also: potency is read from the fitted curve at half-maximal effect; as to activity, negative = inhibition: series mostly up to about 70 µM
Sequence of Aromatase (Homo sapiens) (P11511 whole entry, looked up): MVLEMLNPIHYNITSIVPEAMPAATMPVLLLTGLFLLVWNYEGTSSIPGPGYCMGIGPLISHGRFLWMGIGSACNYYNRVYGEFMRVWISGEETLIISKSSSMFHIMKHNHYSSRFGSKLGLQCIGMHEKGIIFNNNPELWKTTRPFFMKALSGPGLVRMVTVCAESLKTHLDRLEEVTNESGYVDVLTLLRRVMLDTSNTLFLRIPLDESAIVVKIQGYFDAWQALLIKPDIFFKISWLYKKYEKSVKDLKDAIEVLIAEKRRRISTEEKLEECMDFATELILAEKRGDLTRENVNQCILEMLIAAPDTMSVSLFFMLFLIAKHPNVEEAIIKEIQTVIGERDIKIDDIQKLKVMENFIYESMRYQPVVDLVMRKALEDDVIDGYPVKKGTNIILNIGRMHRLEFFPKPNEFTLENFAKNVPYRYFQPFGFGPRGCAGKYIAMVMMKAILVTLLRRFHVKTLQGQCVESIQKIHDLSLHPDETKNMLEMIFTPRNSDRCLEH

[16] = qHTS assay to identify aromatase inhibitors - cell viability counter screen (AID 743084); also: potency is read from the fitted curve at half-maximal effect
[17] = molecular target: Androgen receptor (Homo sapiens) (UniProt P10275); test: qHTS assay to identify small molecule agonists of the androgen receptor (AR) signaling pathway (AID 743036; active = well fitted activation curve with a large enough effect in the signal ratio in the repeat runs, with a control signal flat, not every such curve was filed as active; the % refers to the signal ratio)
Sequence of Androgen receptor (Homo sapiens) (P10275 whole entry, looked up): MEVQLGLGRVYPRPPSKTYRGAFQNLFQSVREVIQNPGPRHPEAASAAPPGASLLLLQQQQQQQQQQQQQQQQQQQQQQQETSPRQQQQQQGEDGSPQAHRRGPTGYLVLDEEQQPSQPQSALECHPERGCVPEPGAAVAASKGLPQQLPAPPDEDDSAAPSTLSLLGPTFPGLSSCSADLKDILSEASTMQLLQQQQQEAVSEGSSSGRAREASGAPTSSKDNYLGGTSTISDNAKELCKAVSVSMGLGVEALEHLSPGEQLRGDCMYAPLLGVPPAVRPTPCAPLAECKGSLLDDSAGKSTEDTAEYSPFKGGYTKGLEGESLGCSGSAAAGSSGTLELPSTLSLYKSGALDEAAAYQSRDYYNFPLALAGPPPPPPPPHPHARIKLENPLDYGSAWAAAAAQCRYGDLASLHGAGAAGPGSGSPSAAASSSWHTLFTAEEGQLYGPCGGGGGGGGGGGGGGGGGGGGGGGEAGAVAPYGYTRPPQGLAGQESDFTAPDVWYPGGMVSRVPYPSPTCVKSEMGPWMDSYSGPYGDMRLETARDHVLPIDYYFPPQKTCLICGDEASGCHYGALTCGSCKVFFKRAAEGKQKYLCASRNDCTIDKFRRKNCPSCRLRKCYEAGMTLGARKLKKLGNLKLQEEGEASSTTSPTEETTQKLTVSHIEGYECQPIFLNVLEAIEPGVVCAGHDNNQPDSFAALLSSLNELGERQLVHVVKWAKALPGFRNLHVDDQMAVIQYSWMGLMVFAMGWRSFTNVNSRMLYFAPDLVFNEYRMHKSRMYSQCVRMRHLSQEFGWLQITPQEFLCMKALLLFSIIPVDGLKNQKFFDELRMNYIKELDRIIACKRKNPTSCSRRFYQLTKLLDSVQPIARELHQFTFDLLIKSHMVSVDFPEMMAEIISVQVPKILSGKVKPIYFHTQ
Outline: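 AR-bla HEK293 cells, 2,000/well; 4 h preincubation 37C/5% CO2; compound (DMSO) 16 h at 37C; LiveBLAzer B/G FRET substrate 2 h RT; fluorescence intensity read-out.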

[18] = molecular target: Androgen receptor (Homo sapiens) (UniProt P10275); test: qHTS assay to identify small molecule agonists of the androgen receptor (AR) signaling pathway using the MDA cell line (AID 743040; also: nearly all actives have a fitted effect of over 20% in size; also: potency is read from the fitted curve at half-maximal effect)
Outline: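 After a 5 h incubation at 37C and 0% CO2, MDA-kb2 reporter cells were dosed with compounds in DMSO and kept 16 h under the same conditions. Luciferase activity was then read as luminescence with ONE-Glo.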

[19] = molecular target: Androgen receptor (Homo sapiens) (UniProt P10275); test: qHTS assay to identify small molecule antagonists of the androgen receptor (AR) signaling pathway using the MDA cell line (AID 743042; also: nearly all actives have a fitted effect of over 55% in size)
Outline: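 Antagonist mode: compounds plus R1881 agonist added to MDA-kb2 AR-luc cells, incubated 16 h at 37C. Luciferase reporter luminescence quantified, with multiplexed CellTiter-Fluor readout for cell viability.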
% is scaled to controls: 0 for no effect and ±100 for the full control effect.

Cc1ccc(N(CCO)CCO)cc1
inactive: Potency [1] | Potency [2] | Potency [3] | Potency [4] | Potency [5] | Potency [6] | Potency [7] | Potency [8] | Potency [9] | Potency [10] | Potency [11] | Potency [12] | Potency [13] | Potency [14] | Potency [15] | Potency (Aromatase (Homo sapiens)) | Potency [16]

CCN(CC)c1ccc(C(=C2C=CC(=[N+](CC)CC)C=C2)c2ccc(S(=O)(=O)O)cc2S(=O)(=O)[O-])cc1
active: Potency [1] 21.9 µM | Potency [2] 24.3 µM | Potency [5] 21.9 µM | Potency [8] 19.3 µM | Potency [11] 24.5 µM | Potency [15] 30.6 µM | Potency (Aromatase (Homo sapiens)) 9.69 µM | Potency [16] 19.3 µM
inactive: Potency [3] | Potency [4] | outcome [17] | Potency [18] | Potency [6] | Potency [19] | Potency [7] | Potency [9]

Nc1cccc2c(N)cccc12
active: Potency [2] 54.5 µM | Potency [3] 47.2 µM | Potency [4] 41.6 µM
inactive: Potency [1] | Potency [5] | Potency [18] | Potency [7] | Potency [8] | Potency [9] | Potency [10] | Potency [12] | Potency [14] | Potency [16]

CCCCCCCC(=O)OCCCCCC
inactive: Potency [1] | Potency [2] | Potency [3] | Potency [4] | Potency [5] | outcome [17] | Potency [18] | Potency [6] | Potency [19] | Potency [7] | Potency [8] | Potency [9] | Potency [11] | Potency [15] | Potency (Aromatase (Homo sapiens)) | Potency [16]

CC(C)c1ccc(C#N)cc1
inactive: Potency [1] | Potency [2] | Potency [3] | Potency [4] | Potency [5] | Potency [6] | Potency [7] | Potency [8] | Potency [9] | Potency [10] | Potency [11] | Potency [12] | Potency [13] | Potency [14] | Potency [15] | Potency (Aromatase (Homo sapiens)) | Potency [16]

O=C(O)/C=C/c1ccc(O)c(O)c1
inactive: Potency [1] | Potency [2] | Potency [3] | Potency [4] | Potency [5] | Potency [6] | Potency [19] | Potency [7] | Potency [8] | Potency [9] | Potency [11] | Potency [15] | Potency (Aromatase (Homo sapiens))
active: Potency [18] 27.5 µM

C=CCOC(=O)COCCC(C)C
inactive: Potency [1] | Potency [2] | Potency [3] | Potency [4] | Potency [5] | Potency [6] | Potency [7] | Potency [8] | Potency [9] | Potency [10] | Potency [11] | Potency [12] | Potency [13] | Potency [14] | Potency [15] | Potency (Aromatase (Homo sapiens))

ClC1=C(Cl)C1(Cl)Cl
inactive: Potency [1] | Potency [2] | Potency [3] | Potency [4] | Potency [5] | Potency [6] | Potency [7] | Potency [8] | Potency [9] | Potency [10] | Potency [11] | Potency [12] | Potency [13] | Potency [14] | Potency [15] | Potency (Aromatase (Homo sapiens)) | Potency [16]

COc1ccc2nc(S(=O)Cc3ncc(C)c(OC)c3C)[nH]c2c1 (stereo not given)
26.6 µM (active) and inactive: Potency [3]
21.1 µM (active) and inactive: Potency [2]
inactive: Potency [1] | Potency [5] | Potency [6] | Potency [7] | Potency [8] | Potency [9] | Potency [10] | Potency [11] | Potency [12] | Potency [13] | Potency [14] | Potency [15] | Potency (Aromatase (Homo sapiens)) | Potency [16]
active: Potency [4] 26.6 µM

C=CC(=O)NC(C)C
inactive: Potency [1] | Potency [2] | Potency [3] | Potency [4] | Potency [5] | Potency [6] | Potency [7] | Potency [8] | Potency [9] | Potency [10] | Potency [11] | Potency [12] | Potency [13] | Potency [14] | Potency [15] | Potency (Aromatase (Homo sapiens)) | Potency [16]

CC(=O)c1ccc[nH]1
inactive: Potency [1] | Potency [2] | Potency [3] | Potency [4] | Potency [5] | outcome [17] | Potency [18] | Potency [6] | Potency [19] | Potency [8] | Potency [9] | Potency [10] | Potency [11] | Potency [12] | Potency [13] | Potency [14] | Potency [15] | Potency (Aromatase (Homo sapiens)) | Potency [16]

CCC(Cl)CC(Cl)C(Cl)C(Cl)C(Cl)C(C)Cl (stereo not given)
inactive: Potency [1] | Potency [2] | Potency [3] | Potency [4] | Potency [5] | Potency [18] | Potency [6] | Potency [19] | Potency [7] | Potency [8] | activity, negative = inhibition [10] 21.9% [at 15 µM] | activity, negative = cytotoxicity [11] -22.7% [at 15 µM] | activation [12] 3.15% [at 14.9 µM] | Potency [15] | Potency (Aromatase (Homo sapiens)) | Potency [16]
active: Potency [13] 0.594 µM

C=Cc1ccc(OC(C)=O)cc1
inactive: Potency [1] | Potency [2] | Potency [3] | Potency [4] | Potency [5] | outcome [17] | Potency [18] | Potency [6] | Potency [19] | Potency [7] | Potency [8] | Potency [9] | Potency [12] | Potency [13] | Potency [14] | Potency [15] | Potency (Aromatase (Homo sapiens)) | Potency [16]

CCCCCCCCCCCCCCCC(=O)OCC
inactive: Potency [1] | Potency [2] | Potency [3] | Potency [4] | Potency [5] | Potency [6] | Potency [7] | Potency [8] | Potency [9] | Potency [10] | Potency [11] | Potency [12] | Potency [13] | Potency [14] | Potency [15] | Potency (Aromatase (Homo sapiens)) | Potency [16]

O=P(O)(O)Oc1ccccc1
inactive: Potency [1] | Potency [2] | Potency [3] | Potency [4] | Potency [5] | Potency [6] | Potency [7] | Potency [8] | Potency [9] | Potency [10] | Potency [11] | Potency [12] | Potency [13] | Potency [14] | Potency [15] | Potency (Aromatase (Homo sapiens)) | Potency [16]

O=C(O)CCS
inactive: Potency [1] | Potency [2] | Potency [3] | Potency [4] | Potency [5] | Potency [6] | Potency [7] | Potency [8] | Potency [9] | Potency [10] | Potency [11] | Potency [12] | Potency [13] | Potency [14] | Potency [15] | Potency (Aromatase (Homo sapiens)) | Potency [16]

From PubChem BioAssay (Tox21)
